Sa ugtP lethal = kills S. aureus RN4220 lacking UgtP; S. aureus RN4220 ugtP deletion, OD600 growth, 16 h; growth inhibition, % (test concentration not listed); hit rate 0.54% among 330,000; AID 1259309; in the data active = growth inhibition above about 68%
PfHsp40 yeast = compounds rescuing yeast from Plasmodium falciparum HSP40 toxicity; AID 504582; growth rescue, % at 12.5 µM; hit rate 0.68% among 340,000; S. cerevisiae expressing PfHsp40, growth rescue, ATP luminescence; in the data active = growth rescue above about 28%, passing the limit was not always enough; inconclusive = no clear call, values can overlap the other calls;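 also: yeast W303a lacking pdr1 and pdr3 grown in galactose medium; growth measured after three days at 30 °C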
RN4220 kill = kills Staphylococcus aureus RN4220 | inhibition, % (concentration not given with the values) | S. aureus RN4220 growth, OD600, 16 h | hit rate 0.33% among 330,000; in the data active = inhibition above about 85%
BH1578 lux ind = inducers of Vibrio cholerae quorum light production without autoinducers; V. cholerae BH1578 lux reporter, luminescence, 6 h; hit rate 0.16% among 350,000; activation, % at 18.7 µM; in the data active = activation mostly above about 9.7%, no sharp cut-off; inconclusive = no clear call, values can overlap the other calls; inactive = mostly below about 3.7%
Mtb hypoxia rep = inhibitors of hypoxia-regulated fluorescent reporter in Mycobacterium tuberculosis | M. tuberculosis hypoxia-regulated fluorescent reporter, fluorescence | fluorescence inhibition, % (no concentration beside the values) | hit rate 0.1% among 300,000 | AID 1159583; in the data active = fluorescence inhibition mostly above about 23%, no sharp cut-off; inactive = mostly below about 17%
CCHF vOTU inh-1 = CCHFV vOTU protease inhibition | Pep-AMC fluorescence | inhibition, % at 11.5 µM | hit rate 0.55% among 370,000 | AID 651958
CCHF vOTU inh-2 = CCHFV vOTU protease inhibition, confirmation | Recombinant CCHFV vOTU, Pep-AMC fluorescence | shares compounds with CCHF vOTU inh-1 | inhibition, % at 11.5 µM | hit rate 17% among 1,900
Numbers stand for hits; – = inactive; ? = inconclusive; · = no result shown. Shown are actives, neighbours in structure and some others; about 1.7% of the full set was active somewhere. Rule as the data show it, unless noted: active = inhibition above about 30%; inactive = the rest.

SMILES	Sa ugtP lethal	PfHsp40 yeast	RN4220 kill	BH1578 lux ind	Mtb hypoxia rep	CCHF vOTU inh-1	CCHF vOTU inh-2
Cc1ccccc1-c1n[nH]c(=S)n1N=Cc1c(C)nn(-c2ccccc2)c1C	–	·	–	·	–	·	·
Oc1ccc(NCc2cccc(OCc3ccccc3)c2)cc1	–	–	–	–	–	72.8	–
COc1ccc(-c2c(-c3ccccc3)c(C(=O)C(=O)NCCCN(C)C)n3ccc4cc(OC)c(OC)cc4c23)cc1OC	–	–	–	–	–	33	–
CSc1ncccc1C(=O)N1CCN(S(=O)(=O)c2ccc3ccccc3c2)CC1	–	–	–	–	–	–	·
O=C(O)c1cccc(N/N=C/c2cc(Br)cc(Br)c2O)c1	·	–	·	–	·	–	·
O=C(NCc1ccc(OC(F)(F)F)cc1)C1CC(c2c(Cl)cccc2Cl)=NO1 (stereo not given)	–	–	–	–	–	29.9	–
COc1ccc(/C=C/C(=O)OCC(=O)NC2CC2)c(OC)c1	–	–	–	–	–	–	·
COc1cc(/C=N\Nc2nncn2N)ccc1OC(C)=O	·	–	·	–	·	90	–
CCc1noc2c1C(=NO)CC(c1ccccc1)C2 (stereo not given)	–	·	–	·	·	·	·
CC1=C(C(=O)N(C(C)C)C(C)C)CC(CC(=O)NC(c2ccccc2)c2ccccc2)C(=O)N1Cc1ccc(C(C)(C)C)cc1 (stereo not given)	·	·	·	·	·	35.3	–
Cc1ccc(C)c(N2CCN(C(=O)c3ccc4nc(-c5ccco5)c(-c5ccco5)nc4c3)CC2)c1	–	–	–	–	–	44.2	–
CC1(Cc2ccc3c(c2)OCO3)C(=O)Nc2ccc(-c3cccc(C(F)(F)F)c3)cc21 (stereo not given)	·	·	·	–	·	–	·
O=C1c2ccccc2C(=O)N1CC1=NCCc2ccccc21	–	–	–	–	–	39	–
Cc1ccc(S(=O)(=O)NCCOc2cc(C)ccc2C)cc1	–	–	–	–	–	30	–
O=C(CNc1cccc2ccccc12)c1ccc([N+](=O)[O-])cc1	–	?	–	–	·	30	–
Cc1ccsc1/C=N\Nc1cn[nH]c(=O)c1Cl	·	–	·	–	·	29.7	–
CC1(C(=O)NS(=O)(=O)c2cccc(F)c2)CCN1C(=O)C1CCCCC1 (stereo not given)	·	·	·	–	·	34	–
CC(C)CN1C=C2C(=O)C(C)(OC(=O)C3CCCC3)C(=O)C=C2C=C1c1ccsc1 (stereo not given)	–	–	–	–	–	–	·
Cc1cc(C)cc(OCC(=O)N2N=C(C(F)(F)F)CC2(O)C(C)(C)C)c1 (stereo not given)	–	–	–	–	·	30	–
COc1ccc(OC)c(S(=O)(=O)Nc2ccc(O)c3ccccc23)c1	–	–	–	·	–	65.6	–
Cc1ccc(NC2=C/C(=N/S(=O)(=O)c3cccs3)c3ccccc3C2=O)cc1	·	–	·	–	·	98	99
COC(=O)[C@]12C[C@H](CC(=O)NCc3cccc(C(F)(F)F)c3)C(=O)N(Cc3ccc(Cl)cc3Cl)C1=C[C@H](C1CCCC1)O[C@@H]2C	·	·	·	·	·	31.6	–
Cc1ccc(-c2nc(C#N)c(NCCc3ccccn3)o2)cc1	–	–	–	–	–	–	·
CC1(C)Cc2c(sc(N=CN3CCCCC3)c2C#N)C(C)(C)N1	–	·	–	·	–	·	·
NC1=C(Cl)C(=O)c2ccccc2C1=O	·	–	·	–	·	81	81
SMILES	Sa ugtP lethal	PfHsp40 yeast	RN4220 kill	BH1578 lux ind	Mtb hypoxia rep	CCHF vOTU inh-1	CCHF vOTU inh-2
Cc1ccc(NN=C(C#N)C(N)=S)c(C)c1	–	·	–	·	–	·	·
O=C(O)c1cc(O)c2c(c1)[C@@H]([C@H]1c3cc(C(=O)O)cc(O)c3C(=O)c3c(O[C@@H]4O[C@H](CO)[C@@H](O)[C@H](O)[C@H]4O)cccc31)c1cccc(OC3O[C@H](CO)[C@@H](O)[C@H](O)[C@H]3O)c1C2=O (stereo not given in full)	·	–	·	–	·	73	33
CC(C(O)c1ccccc1)N(C)C(=O)CN (stereo not given)	–	·	–	·	–	·	·
CC(=O)OC1CCC2C3CCc4cc(O)ccc4C3CC[C@]12C (stereo not given in full)	–	·	–	·	–	·	·
c1ccc(COc2ccc(OCCn3cncn3)cc2)cc1	–	–	–	–	·	–	·
COc1ccc(CN([C@H](CO)CC(C)C)S(=O)(=O)N(Cc2ccccc2)[C@H](CO)CC(C)C)cc1	·	–	·	–	·	34	–
Cc1ccc(-n2nc(C)c(NS(=O)(=O)c3ccccc3)c2C)cc1C	–	–	–	–	–	–	·
CNC(=O)c1[nH]cnc1C(=O)NC(C)C(=O)OCc1ccccc1 (stereo not given)	–	·	–	·	–	·	·
CC1CCCC(NC(=O)COC(=O)c2ccc([N+](=O)[O-])s2)C1C (stereo not given)	–	–	–	–	–	66.2	61.3
CC1C(=O)NN=C1C(=O)NN=C/C(Br)=C/c1ccccc1 (stereo not given)	–	·	–	·	–	·	·
O=C1C=C(Nc2ccccc2)c2ccccc2C1=O	–	–	–	–	–	55.0	73.0
N/C(=N\OC(=O)c1ccc2ccccc2c1)c1ccccn1	·	–	·	–	·	–	·
NS(=O)(=O)c1ccc2c(c1)C(=NO)c1cc(S(N)(=O)=O)ccc1-2	–	–	–	–	–	–	·
C[N+](C)(C)CCCCCCC(=O)C=NO	–	·	–	·	–	·	·
CCCCn1c(NC(=O)c2ccc(Br)o2)c(C(=O)OCC)c2nc3ccccc3nc21	·	–	·	–	·	–	·
Cc1c(C)n(Cc2ccc(-c3ccccc3C(=O)O)cc2)c2ccc(C(=O)N[C@@H](C)c3ccc([N+](=O)[O-])cc3)cc12	·	·	·	·	·	41.6	–
COc1ccc(/C=C/C(=O)c2ccccc2)cc1COc1ccc(F)cc1	–	–	–	–	–	–	·
COc1ccc(OC)c(/C=N/Nc2nncn2/N=C/c2cc(OC)ccc2OC)c1	·	–	·	–	·	32	–
S=c1[nH]nc(Cc2cccs2)n1-c1ccccc1	–	–	–	–	–	–	·
CC(=O)Nc1ccc(NCc2cccs2)cc1	–	–	–	–	–	–	·
Cc1cccc(NCC(=O)NN=Cc2cccn2C)c1	–	·	–	·	–	·	·
O=C(COC(=O)c1ccc([N+](=O)[O-])s1)Nc1ncc(C(F)(F)F)cc1Cl	–	–	–	–	–	49.1	64.0
CCCCCCCCCCOC(=O)Cn1c(COc2ccccc2C)[n+](C)c2ccccc21	·	–	·	–	·	·	·
O=C(NC1CCCCC1)C(c1ccccc1F)N(C(=O)c1csnn1)C1CCCC1 (stereo not given)	–	–	–	–	–	65	–
